The record followed here is PubChem BioAssay.

Assay [1] can be described thus: liver-stage malaria parasite load reduction – cell-based, known kinase inhibitor set, luminescence, hepatoma host viability (AID 624392).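 Note: infected cells incubated roughly two days before readout.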 To be noted: Plasmodium liver stage in hepatoma cells, luciferase luminescence, concentration not given here; liver cell % of control: measured here: host liver cell viability; parasite % of control: stronger effect = lower value.
Assay [2] is described as follows: altered dexamethasone sensitivity, NF-kB reporter, cell-based, luciferase, IL-1B stimulus (AID 624486).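 For percent of negative control (+Dex): 100% = mean signal of vehicle control wells on the plate.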 To be noted: IL-1B + dexamethasone, luminescence; percent of negative control (+Dex): actives lie on both sides, concentration not given here; z-score: measured here: IL-1B alone, no Dex.
Assay [3] is described as follows: C. elegans survival during P. aeruginosa infection – whole organism (AID 651566).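 Note: tested at 14 µM; sign flipped so higher z means a lower ratio.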 To be noted: C. elegans killed by P. aeruginosa, survival ratio.
The nature of assay [4]: pro-inflammatory signaling induction in mouse macrophages – cell-based, murine, luminescence (AID 652131). Conditions: murine macrophage pro-inflammatory reporter, stronger effect = higher value.
The target of assay [5] is Cellular tumor antigen p53 (Homo sapiens) (UniProt P04637). Kind of assay: GFP-p53 level modulators in HPV16+ cells – imaging, known kinase inhibitor set, EGFP/DsRed ratio (AID 1053116).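 Note: cells exposed to compounds for 24 h at 37 °C before reading.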 Conditions: GFP-p53 stability, stronger effect = higher value; EGFP object count: measured here: GFP-p53 positive objects count.
Assay [6] in a line: inducers of IRF3 signaling, differentiated THP-1 – cell-based, PMA-stimulated THP-1, luminescence (AID 1053176). To be noted: PMA-differentiated THP-1, IRF3 reporter luminescence; stronger effect = higher value.
Assay [7] in a line: MELAS cybrid and Rieske KO viability enhancers – cell-based, MELAS cybrids, Rieske KO mouse fibroblasts, CellTiter-Glo, primary screen (AID 1508586;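 active = mean z-score across replicates of 1.96 or higher in either the MELAS or the Rieske mutant cell line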;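 note: z relative to plate mean and SD of compound and empty wells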). Conditions: low glucose.
The mark [8] stands for this setting: MELAS cybrid survival, CellTiter-Glo 48 h, stronger effect = higher value.
Setting [9] is: Rieske KO mouse fibroblast survival, CellTiter-Glo 72 h.

SMILES strings stand for the structures. The source made the active and inactive calls. Unless noted, the rule behind the calls is not given here.

Cellular tumor antigen p53 (Homo sapiens), sequence (P04637 whole entry, looked up): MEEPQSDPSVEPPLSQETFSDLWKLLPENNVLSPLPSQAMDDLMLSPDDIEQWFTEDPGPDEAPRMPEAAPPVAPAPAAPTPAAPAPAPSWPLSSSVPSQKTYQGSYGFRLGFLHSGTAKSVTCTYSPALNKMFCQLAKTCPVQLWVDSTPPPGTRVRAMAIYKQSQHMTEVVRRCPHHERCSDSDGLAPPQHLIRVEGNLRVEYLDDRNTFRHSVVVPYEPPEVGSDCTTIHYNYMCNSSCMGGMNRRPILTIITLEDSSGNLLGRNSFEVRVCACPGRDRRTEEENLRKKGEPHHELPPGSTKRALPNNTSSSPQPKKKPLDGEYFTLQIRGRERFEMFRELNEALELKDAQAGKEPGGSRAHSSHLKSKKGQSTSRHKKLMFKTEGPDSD

`NS(=O)(=O)c1ccc(-c2cc3ccncc3cc2OCc2ccccc2)cc1` returned a liver cell % of control in assay [1] of 218%. The parasite % of control in assay [1] is 144% (inactive). Also, in assay [2], the percent of negative control (+Dex) was 81% (inactive). In addition, the z-score in assay [2] is -1.8; in assay [3], -0.345 (inactive); in assay [4] it was 6.56 (active); in assay [7] (setting [8]) it was -0.151 (inactive); in assay [7] (setting [9]) it was -0.251. In addition, the EGFP object count in assay [5] was found to be 4.5. For the same compound, in assay [5], the EGFP/DsRed ratio was 0.0743 (inactive). In addition, the fraction signal in assay [6] was -0.005 (inactive).

With `O=C(O[C@H]1CN[C@H](C#Cc2cc3ncnc(Nc4ccc5c(ccn5Cc5cc(F)ccc5F)c4)c3s2)C1)N1CCOCC1`, in assay [1], the liver cell % of control was 93.4%. Moreover, the parasite % of control in assay [1] was 75.1% (inactive). Moreover, the percent of negative control (+Dex) in assay [2] is 62% (inactive). The z-score was -2.06 in assay [2]; 0.505 (inactive) in assay [3]; 2.01 (inactive) in assay [4]; -0.816 (inactive) in assay [7] (setting [8]); -0.0743 in assay [7] (setting [9]). Besides, the EGFP object count in assay [5] was 3. Further, the EGFP/DsRed ratio in assay [5] is 0.0606 (inactive). Further, in assay [6], the fraction signal was -0.0085 (inactive).

With `CCn1c(-c2nonc2N)nc2c(C#CCN)ncc(OCCCN)c21`, the liver cell % of control in assay [1] is 63.5%. For the same compound, the parasite % of control in assay [1] was 112% (inactive). Also, the percent of negative control (+Dex) in assay [2] is 85% (inactive). In addition, the z-score in assay [2] was -0.55; in assay [3], -0.71 (inactive); in assay [4], 3.14 (inactive); in assay [7] (setting [8]), -0.193 (inactive); in assay [7] (setting [9]) it was -0.317. The EGFP object count in assay [5] came to 6. For the same compound, the EGFP/DsRed ratio in assay [5] is 0.152 (inactive). In addition, the fraction signal in assay [6] was -0.008 (inactive).

Consider `c1ccc(COc2ccc(Nc3ncnc4ccc(-c5ccco5)cc34)cc2)cc1`, for which the liver cell % of control in assay [1] is 99%. In assay [1], the parasite % of control was 71.7% (inactive). The percent of negative control (+Dex) in assay [2] was 106% (inactive). The z-score was 1.01 in assay [2]; 0.34 (inactive) in assay [3]; -1.14 (inactive) in assay [4]; -0.351 (inactive) in assay [7] (setting [8]); -0.356 in assay [7] (setting [9]). Further, the EGFP object count in assay [5] was determined as 3. In assay [5], the EGFP/DsRed ratio is 0.073 (inactive). Besides, the fraction signal in assay [6] was 0.006 (inactive).

Take `CN(c1ccc(NC(=O)NCCN2CCOCC2)cc1)c1ccnc(Nc2ccc(CS(C)(=O)=O)cc2)n1`: the liver cell % of control in assay [1] turned out to be 99.9%. Further, the parasite % of control in assay [1] was 114% (inactive). The percent of negative control (+Dex) in assay [2] was 94% (inactive). For the same compound, the z-score in assay [2] was -0.155; in assay [3], 0.89 (inactive); in assay [4], 2.96 (inactive); in assay [7] (setting [8]), -0.011 (inactive); in assay [7] (setting [9]), -0.139. In addition, the EGFP object count in assay [5] is 3. For the same compound, in assay [5], the EGFP/DsRed ratio was 0.184 (inactive). The fraction signal in assay [6] is -0.0035 (inactive).

Take `CCN1CCC(CC(=O)Nc2n[nH]c3nc(-c4cccs4)c(Br)cc23)CC1`: the liver cell % of control in assay [1] worked out at 76.8%. Further, in assay [1], the parasite % of control is 72.5% (inactive). Also, the percent of negative control (+Dex) in assay [2] is 88% (inactive). Also, the z-score was -0.195 in assay [2]; 0.735 (inactive) in assay [3]; -0.532 (inactive) in assay [4]; 0.148 (inactive) in assay [7] (setting [8]); -0.143 in assay [7] (setting [9]). The EGFP object count in assay [5] was found to be 8.5. The EGFP/DsRed ratio in assay [5] was 0.138 (inactive). Further, the fraction signal in assay [6] is 0.006 (inactive).

Consider `CCCN1CCCC(c2ccc(Nc3nc(Nc4cc(F)ccc4C(N)=O)c4cc[nH]c4n3)c(OC)c2)C1` (centres undefined), for which the liver cell % of control in assay [1] came to 71%. Further, in assay [1], the parasite % of control is 101% (inactive). Also, the percent of negative control (+Dex) in assay [2] is 73.5% (inactive). For the same compound, the z-score in assay [2] was -2.44; in assay [3], 1.62 (inactive); in assay [4], -0.56 (inactive); in assay [7] (setting [8]), -0.991; in assay [7] (setting [9]), 4.23. Besides, the EGFP object count in assay [5] was 50.5. In addition, the EGFP/DsRed ratio in assay [5] is 0.576 (inactive). Besides, in assay [6], the fraction signal was -0.003 (inactive).

`Cc1nnc(-c2cccc(-c3ccc(C(=O)NCC4CC4)cc3)c2)o1`: in assay [1], the liver cell % of control was determined as 102%. For the same compound, in assay [1], the parasite % of control was 99.2% (inactive). Besides, the percent of negative control (+Dex) in assay [2] is 89.5% (inactive). The z-score in assay [2] was -0.24; in assay [3], 0.175 (inactive); in assay [4], -0.114 (inactive); in assay [7] (setting [8]), 0.518 (inactive); in assay [7] (setting [9]), 0.121. Moreover, in assay [5], the EGFP object count worked out at 4. Further, in assay [5], the EGFP/DsRed ratio was 0.0445 (inactive). The fraction signal in assay [6] was -0.01 (inactive).

Regarding `c1ccc(Oc2ccc(Nc3ncc(-c4ccccc4)o3)cc2)cc1`, the liver cell % of control in assay [1] stood at 103%. Also, the parasite % of control in assay [1] was 102% (inactive). In addition, the percent of negative control (+Dex) in assay [2] was 110% (inactive). For the same compound, the z-score is 1.91 in assay [2]; 0.1 (inactive) in assay [3]; 3.61 (inactive) in assay [4]; -0.198 (inactive) in assay [7] (setting [8]); -0.417 in assay [7] (setting [9]). Moreover, the EGFP object count in assay [5] was determined as 4.5. Further, the EGFP/DsRed ratio in assay [5] was 0.122 (inactive). In assay [6], the fraction signal is 0.0065 (inactive).

In assay [1], `O=C(Nc1n[nH]c2nc(-c3ccc(O)cc3)c(Br)cc12)C1CC1` gave a liver cell % of control of 74.6%. Besides, the parasite % of control in assay [1] was 71% (inactive). In addition, the percent of negative control (+Dex) in assay [2] was 206% (active). Besides, the z-score in assay [2] was 0.485; in assay [3] it was 0.105 (inactive); in assay [4] it was -1.27 (inactive); in assay [7] (setting [8]), 7.51 (active); in assay [7] (setting [9]), -0.202. Further, in assay [5], the EGFP object count is 2.5. Besides, the EGFP/DsRed ratio in assay [5] is 0.0391 (inactive). Further, the fraction signal in assay [6] is -0.013 (inactive).

In the case of `Fc1cccc(COc2ccc(Nc3ncnc4sc(-c5cccs5)cc34)cc2Cl)c1`, the liver cell % of control in assay [1] worked out at 71.8%. For the same compound, the parasite % of control in assay [1] was 60.1% (inactive). The percent of negative control (+Dex) in assay [2] was 92% (inactive). In addition, the z-score in assay [2] was 0.005; in assay [3] it was 0.99 (inactive); in assay [4], -0.373 (inactive); in assay [7] (setting [8]), -0.00271 (inactive); in assay [7] (setting [9]), -0.496. Besides, in assay [5], the EGFP object count was determined as 5. Also, the EGFP/DsRed ratio in assay [5] is 0.0533 (inactive). Besides, the fraction signal in assay [6] was -0.0045 (inactive).

On to `CN(C)CCCn1c(-c2nonc2N)nc2cnccc21`, for which the liver cell % of control in assay [1] was 105%. Moreover, the parasite % of control in assay [1] is 124% (inactive). Moreover, in assay [2], the percent of negative control (+Dex) is 91% (inactive). Moreover, the z-score is 0.395 in assay [2]; 0.105 (inactive) in assay [3]; -0.067 (inactive) in assay [4]; -0.855 (inactive) in assay [7] (setting [8]); -0.298 in assay [7] (setting [9]). Further, in assay [5], the EGFP object count turned out to be 3.5. Besides, the EGFP/DsRed ratio in assay [5] is 0.0389 (inactive). The fraction signal in assay [6] is -0.0015 (inactive).

In assay [1], `CS(=O)(=O)CCNCc1ccc(-c2ccc3ncnc(Nc4ccc(OCc5cccc(C(F)(F)F)c5)cc4)c3c2)o1` registered a liver cell % of control of 91.4%. In addition, the parasite % of control in assay [1] was 126% (inactive). Besides, the percent of negative control (+Dex) in assay [2] was 85% (inactive). For the same compound, the z-score in assay [2] was -0.68; in assay [3], -0.1 (inactive); in assay [4], 0.289 (inactive); in assay [7] (setting [8]) it was 0.798 (inactive); in assay [7] (setting [9]), -0.393. For the same compound, the EGFP object count in assay [5] amounted to 4.5. Further, in assay [5], the EGFP/DsRed ratio is 0.109 (inactive). For the same compound, in assay [6], the fraction signal is 0.018 (inactive).

Turning to `O=C1NC(=O)C(c2cccc(Cl)c2)=C1Nc1ccc(O)c(Cl)c1`, the liver cell % of control in assay [1] stood at 112%. In addition, the parasite % of control in assay [1] was 102% (inactive). The percent of negative control (+Dex) in assay [2] was 93% (inactive). Moreover, the z-score is 0.42 in assay [2]; -0.775 (inactive) in assay [3]; 0.127 (inactive) in assay [4]; -1.05 (inactive) in assay [7] (setting [8]); -0.373 in assay [7] (setting [9]). Moreover, the EGFP object count in assay [5] is 5. For the same compound, the EGFP/DsRed ratio in assay [5] was 0.0621 (inactive). The fraction signal in assay [6] is -0.0075 (inactive).
